Among the data in PubChem BioAssay are composite z-score and z-score values, retold here.

The source made the active and inactive calls.

Assay [1] is described as follows: compounds binding Alexa647 anti-His antibody – biochemical, small-molecule microarray, 635 nm fluorescence, artefact control for SMM control protein annotation, primary screen (AID 1128).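 Also: score merges feature fluorescence with signal-to-noise for each printed compound spot.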 As to conditions: higher = more signal.
The subject of assay [2] is Human papillomavirus type 1a E7 protein (residues 1-88). Put plainly: HPV1a E7 small-molecule binders, primary screen, biochemical, small-molecule microarray, residues 1-88, 635 nm (AID 1129). As to conditions: small-molecule microarray binding, fluorescence 635 nm; higher = more signal.
Assay [3] concerns the target Focal adhesion kinase 1 (Homo sapiens) (UniProt Q05397). Put plainly: PTK2 protein binding on printed compound slides – biochemical, small-molecule microarray, 635/667 nm fluorescence, BSA, DTT, primary screen (AID 1130).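 Also: composite of spot emission at 667 nm and signal to noise over triplicate slides.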 The note with it: 635 nm fluorescence, higher = more signal.
The subject of assay [4] is Fibrinogen (Alexa647-labelled). Nature of the assay: Alexa647-fibrinogen binding to printed small molecules – biochemical, small-molecule microarray, 635/667 nm fluorescence, artefact control for SMM control-protein annotation, profiling panel (AID 1131).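 Also: z-score merges 667 nm fluorescence with per-spot signal-to-noise over triplicate slides.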 As to conditions: fibrinogen-A647 binding fluorescence, higher = more signal.
Assay [5] deals with Follistatin (Homo sapiens) (UniProt P19883). Put plainly: FST protein binding to printed compounds – biochemical, small-molecule microarray, 635/667 nm fluorescence, primary screen (AID 1132). As to conditions: 635 nm fluorescence, higher = more signal.
Assay [6] deals with Fibroblast growth factor 2 (Homo sapiens) (UniProt P09038). Nature of the assay: basic fibroblast growth factor binding to printed compounds – biochemical, small-molecule microarray, 635/667 nm fluorescence, primary screen (AID 1133). The note with it: FGF2, fluorescence 635/667, higher = more signal.
A short description of assay [7]: JC-1 mitochondrial potential readout, lung cancer cells – cell-based, A549, JC-1 fluorescence, basal, 24 h, 100 nL, profiling panel (AID 1138).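 Also: A549 lung adenocarcinoma cells under basal conditions with no added stimulus; test concentration not given here.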 The note with it: higher = more signal.
The subject of another assay is Lefty1. Put plainly: Lefty1 protein binding to printed compounds – biochemical, small-molecule microarray, 635/667 nm fluorescence, primary screen (AID 1139). As to conditions: fluorescence 635/667, higher = more signal.
The test system of assay [8] is wheat germ agglutinin (Triticum aestivum), Alexa647-labelled. Nature of the assay: Alexa647-WGA lectin binding to printed small molecules – biochemical, small-molecule microarray, 635/667 nm fluorescence, artefact control for SMM control-protein annotation, profiling panel (AID 1140).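 Also: score merges 667 nm feature emission with signal to noise over triplicate slides.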 The note with it: WGA-A647 binding, 635 nm fluorescence, higher = more signal.
Assay [9] has as its target Luciferin 4-monooxygenase (Photinus pyralis) (UniProt P08659). Put plainly: inhibition of purified Photinus pyralis luciferase – biochemical, luminescence, purified enzyme, 2006 set, primary screen (AID 1141).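 Also: cell-free assay with purified firefly luciferase at 100 ng per well in PBS; test concentration not given here.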 As to conditions: purified firefly luciferase, SteadyGlo luminescence, 30 min; higher = more signal, called active from +8 up or from −8 down.
For assay [10], the system named is Wnt5a (protein binding on small-molecule microarray). Nature of the assay: small molecules binding Wnt5a protein – biophysical, small-molecule microarray, 635/667 nm fluorescence, primary screen (AID 1142).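 Also: fluorescence read at 667 nm with signal to noise per printed feature.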 As to conditions: 635 nm fluorescence, higher = more signal.
Assay [11] is described as follows: ATP-based viability of Huh7 replicon cells – cell-based, CellTiter-Glo luminescence, basal, 48 h, cytotoxicity control for HCV replication inhibitor project, primary screen (AID 1143).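 Also: Huh7 hepatoma cells carrying a hepatitis C replication reporter with no stimulus; test concentration not given here.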 The note with it: higher = more signal, called active from +8 up or from −8 down.
Assay [12] in a line: basal CRE-LacZ reporter activity in PC12 – cell-based, unstimulated, primary screen (AID 1145). The note with it: no forskolin, luminescence, 4.5 h, higher = more signal, called active from +8 up or from −8 down.
The nature of assay [13]: forskolin-driven CRE-LacZ activity in PC12 – cell-based, CRE-LacZ reporter, forskolin-stimulated, primary screen (AID 1146).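 Also: PC12 cells with 6xCRE LacZ reporter stimulated by forskolin 10 µM; beta-galactosidase reporter signal reflecting CREB driven transcription.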 As to conditions: luminescence, 4.5 h, higher = more signal, called active from +8 up or from −8 down.
Assay [14] addresses Streptavidin (Streptomyces avidinii) (UniProt P22629). Put plainly: compounds binding control protein streptavidin – biophysical, small-molecule microarray, 635/667 nm fluorescence, artefact control for SMM compound annotation, primary screen (AID 1147).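 Also: signal reflects streptavidin binding to arrayed compounds as a control protein.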 As to conditions: higher = more signal.
Assay [15] is described as follows: probe aInhba binding on compound microarray – biochemical, small-molecule microarray, 635/667 nm fluorescence, primary screen (AID 1148).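 Also: score merges 667nm spot fluorescence with signal-to-noise for antibody binding to printed compounds.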 The note with it: higher = more signal.
Assay [16] concerns the target Torsin-1A (Homo sapiens) (UniProt O14656). Put plainly: TOR1A wild-type binding on microarray – cell lysate, small-molecule microarray, lysate, 635/667 nm, primary screen (AID 1149). As to conditions: COS7 hTOR1A-WT lysate, 635 nm fluorescence, higher = more signal.
Assay [17] has the same target. Put plainly: torsin A mutant lysate binding on microarrays – cell lysate, small-molecule microarray, COS7 lysate, 635/667 nm fluorescence, primary screen (AID 1150).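 Also: score pools 667 nm emission and signal to noise measuring lysate protein binding.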 As to conditions: COS7 hTOR1A mutant lysate, 635 nm fluorescence, higher = more signal.
In assay [18] the test system is Sonic hedgehog protein (Shh). Put plainly: Sonic hedgehog microarray binding compounds – biochemical, small-molecule microarray, 635/667 nm fluorescence, primary screen (AID 1151).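 Also: Shh protein binding to compounds spotted on small-molecule microarray slides; score combines spot fluorescence intensity with signal-to-noise across triplicate slides.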 As to conditions: 635 nm fluorescence, higher = more signal.

Sequence of Focal adhesion kinase 1 (Homo sapiens) (Q05397 whole entry, looked up): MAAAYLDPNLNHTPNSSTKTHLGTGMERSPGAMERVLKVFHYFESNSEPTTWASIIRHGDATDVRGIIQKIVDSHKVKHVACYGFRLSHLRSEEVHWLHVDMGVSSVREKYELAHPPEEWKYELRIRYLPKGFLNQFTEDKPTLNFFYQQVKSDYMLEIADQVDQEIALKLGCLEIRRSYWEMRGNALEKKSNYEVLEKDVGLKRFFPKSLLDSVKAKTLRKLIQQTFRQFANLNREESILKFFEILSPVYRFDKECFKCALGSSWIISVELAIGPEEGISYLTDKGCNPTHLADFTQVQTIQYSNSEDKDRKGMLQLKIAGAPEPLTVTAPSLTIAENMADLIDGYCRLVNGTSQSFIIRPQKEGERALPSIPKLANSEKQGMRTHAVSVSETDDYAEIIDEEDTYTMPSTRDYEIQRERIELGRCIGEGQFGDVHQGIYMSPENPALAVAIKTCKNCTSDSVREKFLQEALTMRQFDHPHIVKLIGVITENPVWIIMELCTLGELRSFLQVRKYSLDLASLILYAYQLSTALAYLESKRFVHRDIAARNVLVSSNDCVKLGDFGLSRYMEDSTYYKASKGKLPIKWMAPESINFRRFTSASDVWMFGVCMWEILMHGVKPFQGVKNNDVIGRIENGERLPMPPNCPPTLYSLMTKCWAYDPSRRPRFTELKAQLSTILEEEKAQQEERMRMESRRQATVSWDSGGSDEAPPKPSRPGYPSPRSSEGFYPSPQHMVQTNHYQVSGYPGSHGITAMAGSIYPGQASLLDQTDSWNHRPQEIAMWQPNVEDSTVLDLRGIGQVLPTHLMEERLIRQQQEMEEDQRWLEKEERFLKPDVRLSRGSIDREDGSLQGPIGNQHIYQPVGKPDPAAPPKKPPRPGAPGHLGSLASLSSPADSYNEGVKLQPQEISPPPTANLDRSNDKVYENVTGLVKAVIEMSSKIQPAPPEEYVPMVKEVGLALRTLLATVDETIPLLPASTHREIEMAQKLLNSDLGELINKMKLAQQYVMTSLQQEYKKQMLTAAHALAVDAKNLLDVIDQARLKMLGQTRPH
Sequence of Fibroblast growth factor 2 (Homo sapiens) (P09038 whole entry, looked up): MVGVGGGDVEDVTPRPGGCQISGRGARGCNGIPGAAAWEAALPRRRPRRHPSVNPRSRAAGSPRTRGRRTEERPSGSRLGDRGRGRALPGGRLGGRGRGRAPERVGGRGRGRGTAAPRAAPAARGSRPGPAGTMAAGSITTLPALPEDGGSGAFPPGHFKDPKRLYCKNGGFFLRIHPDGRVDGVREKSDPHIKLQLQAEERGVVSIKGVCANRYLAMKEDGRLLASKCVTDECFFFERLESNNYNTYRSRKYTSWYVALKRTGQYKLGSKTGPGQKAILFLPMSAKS
Sequence of Torsin-1A (Homo sapiens) (O14656 whole entry, looked up): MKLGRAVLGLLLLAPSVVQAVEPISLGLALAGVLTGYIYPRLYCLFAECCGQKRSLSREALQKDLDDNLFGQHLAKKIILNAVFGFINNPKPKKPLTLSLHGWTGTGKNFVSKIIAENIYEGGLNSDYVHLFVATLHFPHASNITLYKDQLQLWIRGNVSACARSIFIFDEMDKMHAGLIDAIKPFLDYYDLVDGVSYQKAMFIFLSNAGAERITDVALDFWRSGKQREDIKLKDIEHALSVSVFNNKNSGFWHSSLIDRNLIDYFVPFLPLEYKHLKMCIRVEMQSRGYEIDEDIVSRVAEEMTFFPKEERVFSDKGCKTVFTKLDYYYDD
Sequence of Follistatin (Homo sapiens) (P19883 whole entry, looked up): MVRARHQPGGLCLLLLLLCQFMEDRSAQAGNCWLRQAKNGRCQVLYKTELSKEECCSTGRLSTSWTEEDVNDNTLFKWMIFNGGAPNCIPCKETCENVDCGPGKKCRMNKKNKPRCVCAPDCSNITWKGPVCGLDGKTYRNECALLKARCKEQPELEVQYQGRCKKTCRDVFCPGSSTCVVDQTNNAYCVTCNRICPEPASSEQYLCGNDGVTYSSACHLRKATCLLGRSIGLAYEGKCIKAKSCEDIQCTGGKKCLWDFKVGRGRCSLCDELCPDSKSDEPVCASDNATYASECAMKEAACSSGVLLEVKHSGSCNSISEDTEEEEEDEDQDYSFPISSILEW
Sequence of Streptavidin (Streptomyces avidinii) (P22629 whole entry, looked up): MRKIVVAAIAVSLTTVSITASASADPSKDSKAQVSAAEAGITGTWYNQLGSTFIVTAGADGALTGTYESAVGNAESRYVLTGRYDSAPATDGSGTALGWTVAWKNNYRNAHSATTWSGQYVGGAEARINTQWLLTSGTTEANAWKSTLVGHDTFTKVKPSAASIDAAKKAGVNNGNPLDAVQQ
Sequence of Luciferin 4-monooxygenase (Photinus pyralis) (P08659 whole entry, looked up): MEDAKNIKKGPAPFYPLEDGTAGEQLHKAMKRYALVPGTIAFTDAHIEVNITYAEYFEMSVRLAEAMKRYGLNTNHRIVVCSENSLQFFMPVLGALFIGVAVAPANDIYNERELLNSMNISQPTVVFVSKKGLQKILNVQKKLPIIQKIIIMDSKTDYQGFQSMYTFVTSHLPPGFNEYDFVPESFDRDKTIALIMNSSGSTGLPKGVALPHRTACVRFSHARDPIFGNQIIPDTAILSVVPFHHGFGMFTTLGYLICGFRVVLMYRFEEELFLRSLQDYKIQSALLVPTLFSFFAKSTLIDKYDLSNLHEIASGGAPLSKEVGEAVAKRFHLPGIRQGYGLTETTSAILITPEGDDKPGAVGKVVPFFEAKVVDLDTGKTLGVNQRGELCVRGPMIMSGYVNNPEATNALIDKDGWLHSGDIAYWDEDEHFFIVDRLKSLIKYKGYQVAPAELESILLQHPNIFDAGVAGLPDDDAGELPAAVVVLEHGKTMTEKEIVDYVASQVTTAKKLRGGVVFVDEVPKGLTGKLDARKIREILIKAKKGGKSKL

Turning to `COc1cc2c(cc1OC)CN(C(=O)[C@@H]1[C@H]3C(=O)O[C@H](c4ccccc4)[C@H](c4ccccc4)N3[C@H](c3ccccc3OCCO)[C@@]13C(=O)Nc1ccccc13)CC2`, the composite z-score is 2.5 in assay [1]; 1.22 in assay [2]; 0.702 in assay [3]; 0.833 in assay [4]; 0.666 in assay [5]; 0.465 in assay [6]. Also, the composite z-score in the assay with Lefty1 came to 0.0595; in assay [8], 0.849; in [10] it was 0.406; in assay [14], 0.0797; in [15] it was 0.387; in the assay with Torsin-1A (Homo sapiens) [16] it was 0.497. In addition, the composite z-score with Torsin-1A (Homo sapiens) [17] was 0.701; in [18], 0.554. The z-score was 0.447 in assay [7]; -1.38 (inactive) in [9]; -2.96 (inactive) in assay [11]; 0.769 (inactive) in [12]; -1.31 (inactive) in assay [13].
As to `Cc1ccc(N2C(=O)c3ccccc3[C@](C)(C(=O)O)[C@@H]2c2ccc(CO)cc2)nc1`, the composite z-score is -0.763 in assay [1]; -0.914 in [2]; -0.594 in assay [3]; -0.912 in assay [4]; -1.04 in assay [5]; -1.12 in assay [6]. Moreover, the composite z-score with Lefty1 was -1.28; in [8], -0.576; in [10], -0.56; in [14], -0.519; in assay [15], -0.267; with Torsin-1A (Homo sapiens) [16] it was 1.11. Further, the composite z-score in the assay with Torsin-1A (Homo sapiens) [17] was -0.144; in [18], -0.751. Besides, the z-score in assay [7] is 1.08; in assay [9], -1.46 (inactive); in assay [11] it was -0.718 (inactive); in assay [12] it was -0.852 (inactive); in assay [13], -0.942 (inactive).
Take `C=CCN(C(=O)C1N(c2ccc(CCO)cc2)C(=O)C2C(C(=O)O)C3C=CC21O3)C(C)(C)C` (stereo not given): the composite z-score in [1] was -1.51; in assay [2], -0.55; in [3], -0.612; in assay [4], -1.4; in assay [5], -2.8; in assay [6] it was -2.13. In addition, the composite z-score is -3.43 in the assay on Lefty1; -2.09 in [8]; -0.505 in [10]; -2.01 in assay [14]; -0.227 in [15]; -3.07 in the assay with Torsin-1A (Homo sapiens) [16]. Also, the composite z-score is -1.77 in the assay with Torsin-1A (Homo sapiens) [17] and -1.34 in [18]. In addition, the z-score in assay [7] was -0.112; in assay [9], -0.163 (inactive); in assay [11] it was -1.93 (inactive); in assay [12], -0.623 (inactive); in [13], -0.819 (inactive).
For `COc1cccc([C@H]2N[C@H](C(=O)O)CC[C@@H]2C)c1`, the composite z-score in assay [1] was 0.184; in [2], 0.335; in assay [3], 0.163; in assay [4], 0.363; in assay [5] it was 0.0807; in assay [6] it was -0.0305. For the same molecule, the composite z-score with Lefty1 was 0.223; in assay [8] it was -0.208; in assay [10], 0.04; in [14], 0.158; in [15] it was -0.111; with Torsin-1A (Homo sapiens) [16], 0.386. Moreover, the results for the composite z-score (with Torsin-1A (Homo sapiens) [17]; in assay [18]) were 0.403 and -0.0276, respectively. In addition, the z-score in assay [7] was -0.14; in assay [9] it was -0.128 (inactive); in [11], -3.79 (inactive); in assay [12] it was -0.167 (inactive); in assay [13] it was -1.61 (inactive).
Consider `COCCOC(=O)N1C(=O)[C@@]2(c3cc(C#CC4(O)CCCCCC4)ccc31)[C@H](C(=O)N1CCCCCCC1)[C@H]1C(=O)O[C@H](c3ccccc3)[C@H](c3ccccc3)N1[C@@H]2c1ccc(O)cc1`, for which the composite z-score in assay [1] was 1.25; in [2], 1.22; in [3], 0.646; in [4], 0.72; in assay [5], 1.48; in assay [6] it was 0.536. In addition, the composite z-score was 1.08 in the assay on Lefty1; 1.38 in assay [8]; 0.464 in assay [10]; 1.16 in assay [14]; 1.01 in assay [15]; 1.27 with Torsin-1A (Homo sapiens) [16]. The composite z-score was determined as 0.889 in the assay with Torsin-1A (Homo sapiens) [17] and 1.68 in assay [18]. Besides, the z-score in [7] is 0.208; in assay [9], -1.27 (inactive); in assay [11], -4.34 (inactive); in [12] it was -0.211 (inactive); in assay [13], -1.68 (inactive).
